TDP1 cell CPT: growth inhibition of DT40 Tdp1-/-;hTDP1 cells with camptothecin (screen for TDP1 inhibitors); chicken DT40 Tdp1-/-;hTDP1 cells + 20 nM CPT, ATP luminescence, 48 h; Potency, µM (highest dose often 46.2 µM), without a hit: at the highest dose activity change, negative = growth inhibition, hits mostly inhibitors; 12% of 420,000 active; further: potency means the concentration at half of the fitted maximal effect; on the % scale 0 is the no-effect control and ±100 the full control effect; nearly all actives have a fitted effect of over 55% in size
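Cell growth measured by CellTiter-Glo luminescence after a minimum 48 h, 37 C compound exposure with 20 nM CPT in Tdp1-knockout DT40 cells stably expressing hTDP1, seeded 400/well; qHTS titration format.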
HepG2 viability: counter-screen for TGF-b inhibitors: cytotoxicity in HepG2 cells | AID 588856 | Potency, µM (highest dose often 46.1 µM), inactives show top-dose activity change, negative = cytotoxicity, usual class: cytotoxic | HepG2 CAGA-GFP viability, ATP luminescence, 18 h | 0.76% of 410,000 active; further: potency means the concentration at half of the fitted maximal effect
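HepG2 CAGA-GFP cells (1000/well, DMEM with 1% FBS) received compound, then TGF-beta at 500 pg/mL final, and were incubated 18 hours at 37 degrees C. Viability was read by CellTiter-Glo luminescence. Media-only wells were set as complete cell-killing and DMSO as no toxicity.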
TGFb inhibitor: blocks TGF-b signaling. HepG2 CAGA-GFP TGF-b/SMAD3 reporter, GFP fluorescence, 18 h; TGF-beta stimulated, 500 pg/mL final. Potency, µM (top dose mostly 46.1 µM), for inactives: at the highest dose activity, negative = inhibition, most hits filed as inhibitors. 1.2% of 410,000 active. AID 588855; further: potency means the concentration at half of the fitted maximal effect; on the % scale 0 is the no-effect control and ±100 the full control effect; nearly all actives have a fitted effect of over 65% in size
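Read-out: total well GFP (ex488/em500-530) summed from mean per-cell fluorescence. Cells: HEPG2 CAGA-GFP, 1% FBS DMEM, 18 h at 37 degrees C with 500 pg/mL final TGF-beta. Unstimulated wells served as the full-inhibition control; stimulated DMSO wells = 0%.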
IL1B secr inh: inflammasome signaling inhibition, IL-1 beta readout | THP-1 LPS/ATP IL-1B secretion, AlphaLISA, 16 h; active compounds read low | activity change, % at 57.5 µM | 4.7% of 360,000 active | AID 743279; in the data active means activity change below about -50%; inconclusive means mostly about -30% to -49%; further: on the % scale 0 is the no-effect control and ±100 the full control effect
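Secreted IL-1B measured by AlphaLISA bead assay after 16 h compound exposure of THP-1 cells; compounds (final up to 57.5 uM) added 1 h before LPS (250 ng/mL) and ATP (1.25 mM) stimulation; lower signal means less secretion.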
TDP1 cell noCPT: qHTS for Inhibitors of human tyrosyl-DNA phosphodiesterase 1 (TDP1): qHTS in cells in absence of CPT | 15% of 420,000 active | DT40 Tdp1-/- hTDP1 cells, no CPT, ATP luminescence, 48 h | Potency, µM (highest dose often 46.2 µM), inactives show at the top dose activity change, negative = growth inhibition, most hits filed as inhibitors; further: potency means the concentration at half of the fitted maximal effect; on the % scale 0 is the no-effect control and ±100 the full control effect; nearly all actives have a fitted effect of over 55% in size
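A cellular qHTS used chicken DT40 cells lacking endogenous Tdp1 but carrying stably transfected human TDP1. Compounds were applied without camptothecin, and cell growth kinetics were judged by ATP-dependent luminescence after ≥48 hr.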
TDP1 block: inhibitors of human tyrosyl-DNA phosphodiesterase TDP1 | Q9NUW8 | recombinant TDP1, AlphaScreen DNA substrate cleavage | Potency, µM (series often up to 130 µM), for the others: top-dose activity change, negative = inhibition, actives largely listed as inhibitors | 0.28% of 350,000 active | AID 485290; further: potency means the concentration at half of the fitted maximal effect; on the % scale 0 is the no-effect control and ±100 the full control effect; nearly all actives have a fitted effect of over 40% in size
Target sequence (Q9NUW8 whole entry, looked up): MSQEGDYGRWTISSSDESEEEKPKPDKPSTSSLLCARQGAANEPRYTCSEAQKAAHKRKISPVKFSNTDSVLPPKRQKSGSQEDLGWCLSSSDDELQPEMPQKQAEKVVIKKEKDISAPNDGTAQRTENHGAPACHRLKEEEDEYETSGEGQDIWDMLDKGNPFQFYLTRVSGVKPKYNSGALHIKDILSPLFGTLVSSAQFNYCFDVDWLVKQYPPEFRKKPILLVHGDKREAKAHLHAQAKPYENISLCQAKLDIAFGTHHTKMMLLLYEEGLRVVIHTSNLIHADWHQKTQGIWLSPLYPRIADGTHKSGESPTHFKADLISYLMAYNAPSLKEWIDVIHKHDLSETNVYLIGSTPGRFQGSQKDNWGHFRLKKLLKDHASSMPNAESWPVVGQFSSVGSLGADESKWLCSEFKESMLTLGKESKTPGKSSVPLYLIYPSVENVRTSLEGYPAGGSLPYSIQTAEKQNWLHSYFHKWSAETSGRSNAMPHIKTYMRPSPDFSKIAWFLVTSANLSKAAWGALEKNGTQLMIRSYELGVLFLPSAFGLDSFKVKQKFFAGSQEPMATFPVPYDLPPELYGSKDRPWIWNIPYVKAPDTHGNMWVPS
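Steps: enzyme plus compound, 15 min RT; add biotin/phosphotyrosine-FITC oligonucleotide (15 nM final), react 5 min; add donor/acceptor beads (10 ug/ml final), 10 min; read AlphaScreen. Tdp1 at 1 nM final.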
* = called active by the depositor; ? = inconclusive; · = no result shown; [ ] = dose if it differs, or a comment. This is a sample that favours compounds with a hit; in the whole collection about 19% have one here. Unless noted, the call rests on the fitted dose curve; in most records, active means well fitted curve in the direction sought with a large enough effect; inconclusive means small, poorly fitted or top-dose-only effect, or another doubt; inactive means no such curve, though single readings can be large; an effect the other way counts as inactive or inconclusive.

SMILES	TDP1 cell CPT	HepG2 viability	TGFb inhibitor	IL1B secr inh	TDP1 cell noCPT	TDP1 block
O=C(NCCc1nc2ccccc2n1CCCOc1ccc2ccccc2c1)C1CCCCC1	?	0%	4%	·	11µM*	0%
O=C(Nc1nnc(C23CC4CC(CC(C4)C2)C3)s1)c1ccc(N2C(=O)CCC2=O)cc1	?	0%	-8%	5	26µM*	45µM*
O=C(Nc1cccc([N+](=O)[O-])c1)Nc1cccc([N+](=O)[O-])c1	4.6µM*	-27%	-29%	-57*	2.9µM*	6%
COc1ccc(NC(=O)C2=CC(c3cccs3)=NS(=O)(=O)N2C)cc1	?	-17%	9%	-5	?	-3%
Cc1cc2cc(CCNC(=O)C(=O)c3c[nH]c4ccccc34)c(=O)[nH]c2cc1C	15µM*	-20%	?	-56*	18µM*	5%
O=C(Nc1ccc2oc(-c3ccncc3)nc2c1)c1cccs1	-9%	-5%	1%	0	-19%	·
CCOc1cc2[nH]c(=S)n(Cc3ccc(C(=O)NCCCN(CC)CC)cc3)c(=O)c2cc1OCC	?	-64%	-17%	57	?	·
Cc1cc(NC(=O)NC(=O)c2ccccc2NC(=O)C(C)N)ccc1Oc1ncc(Br)cn1 (centres undefined)	0.65µM*	-7%	?	-1	0.58µM*	·
CC(=O)OC[C@@H]1CN(Cc2ccccc2)C[C@H](n2cnc3c(NC4CCC4)ncnc32)O1	?	-2%	11%	1	?	·
Cc1ccc(C(=O)NCCNc2ccc(Cl)cc2[N+](=O)[O-])o1	?	-21%	-10%	0	-16%	7%
Cc1ccccc1N1C(=O)C2C3C=CC(C2C1=O)N(C)C3=O (centres undefined)	3%	-2%	6%	17	-2%	2%
CC(=O)c1cccc(NC(=O)C2CCCN(S(C)(=O)=O)C2)c1 (centres undefined)	0%	3%	0%	-12	-6%	-1%
COc1ccc(-c2cnc(C)o2)cc1S(=O)(=O)Nc1ccc(OC(F)(F)F)cc1	-24%	-30%	?	·	-18%	1%
CCn1c(C)nc2cc(C(=O)OC(C(F)(F)C(F)F)C(F)(F)C(F)F)ccc21	?	6%	3%	2	18µM*	5%
COc1ccc(Nc2c(-c3ccc(OC)cc3)nc3cnccn23)cc1	?	-6%	?	95	?	6%
CCc1c(C)nc2ncnn2c1N1CCCC(C(=O)NCc2cccs2)C1 (centres undefined)	?	-1%	-2%	36	13µM*	4%
CC1CCN(c2nc3ccc(C(=O)NCCCN4CCCCC4)cc3s2)CC1	?	-41%	37%	-20	23µM*	·
N#Cc1cccc(S(=O)(=O)N2CCN(c3ccnc4cc(Cl)ccc34)CC2)c1	12µM*	-15%	-20%	-16	12µM*	2%
COc1cc(NC(=O)c2oc3c(c2C)-c2nn(Cc4cccc(Cl)c4)cc2CC3)cc(OC)c1	?	-20%	0%	·	?	1%
CCC1CCCCN1C(=O)CSc1nnc(-c2ccc(OC)cc2)o1 (centres undefined)	?	-12%	-12%	-7	21µM*	-3%
COc1cccc(NC(=O)c2sc3nc(N4CCOCC4)c4c(c3c2N)CCCC4)c1	26µM*	-2%	-5%	-6	23µM*	3%
Cc1ccccc1CNC(=O)c1cc2cccc3c2n1CC(C)S3 (centres undefined)	?	-25%	0%	·	?	-3%
COc1ccc(OC)c(NC(=O)[C@H](CSCc2ccccc2)N2Cc3ccccc3C2=O)c1	21µM*	-19%	-14%	·	?	7%
CC(C)C(=O)N1CCN(c2nc(-c3ccccc3)c3c(c2C#N)CCCC3)CC1	?	-33%	?	-57*	?	-4%
CC1Nc2nc(N(C)C)[nH]c(=O)c2NC1C (centres undefined)	26µM*	35%	0%	31	?	8%
SMILES	TDP1 cell CPT	HepG2 viability	TGFb inhibitor	IL1B secr inh	TDP1 cell noCPT	TDP1 block
COc1c(Cl)cc(C(=O)NN)cc1Cl	0%	26%	?	86	?	5%
CCC(C)(C)c1ccc(OCCCC[n+]2cccc(C)c2C)c(C(C)(C)CC)c1	0.52µM*	-132%	10µM*	-93*	0.41µM*	2%
CSCCC(NC(=O)c1ccccc1Cl)C(=O)N1CCN(C(C)=O)CC1 (centres undefined)	-9%	-3%	8%	2	0%	0%
COc1ccc(/C=C2\C(=O)NC(=S)N2C(=O)c2ccc(F)cc2)cc1	23µM*	-18%	113%	12	18µM*	20µM*
Cc1noc(C)c1S(=O)(=O)N(CC(=O)NC(C)c1ccccc1)c1ccc(C(C)C)cc1 (centres undefined)	?	-36%	?	-53*	?	4%
COC(=O)c1c(C)oc2ccc(N(C(=O)c3ccncc3)S(=O)(=O)c3ccc(C)cc3)cc12	3.7µM*	-30%	?	-7	2.1µM*	6%
COc1ccc(NC(=O)N2CCC3(CC2)CCN(C(=O)c2cc(C(F)(F)F)cc(C(F)(F)F)c2)CC3)cc1	0%	·	·	·	-28%	·
Cc1ccc(C(=O)CN2C(=O)NC3(CCCCCC3)C2=O)c(C)c1	-27%	6%	0%	-13	?	·
COc1ccc(C(=O)NCC(C)(C)SCc2c(C)cc(C)cc2C)cc1	23µM*	-37%	?	-72*	16µM*	-6%
O=C(Cn1cnc(S(=O)(=O)N2CCCCC2)c1)NCc1ccco1	2%	-1%	-8%	-2	-7%	2%
COC(=O)c1c(-c2cccc(C)c2)csc1NC(=O)C1CCCO1 (centres undefined)	?	7%	8%	-9	18µM*	5%
Cc1cccc(C(=O)NNC(=O)c2ccc(-c3ccccc3)cc2)c1	?	11%	3%	-2	?	-5%
COc1ccc(/C=C/C(=O)NNC(=O)c2ccncc2)c(OC)c1	4%	-14%	-11%	16	11%	0%
O=Nc1ccc(NO)c2ccccc12	?	-155%	13µM*	-7	13µM*	·
O=C(N/N=C/C(Br)=C/c1ccccc1)c1ccc([N+](=O)[O-])cc1	4.1µM*	-1%	2%	?	4.1µM*	-17%

Bioassay records from PubChem BioAssay.
